Assay results published in ChEMBL document CHEMBL3988442, “University of Dundee, Small-Polar-MMV Screening Library” (2021).
The whole screen tested about 69,000 compounds, of which about 1,000 (1.4%) showed an effect of 50% or more. The sample as a whole holds a higher share of strong results than the screen did.

Tested on: Leishmania donovani
Experiment: Leishmania intramacrophage assay
Type: functional, organism-based
Parameters: scale not given: in the data most compounds retested in dose-response had high values

Q: With `CSc1nc2cc(C)n(CC(=O)N3CCCC3)c2c(=O)n1CC(C)C` as the compound, how does the “Percent Effect” value (30.3 µM, […]) read?
A: Its value is 6.672%.

Q: How did the “Percent Effect” value (30.3 µM, […]) turn out when `CNC(=O)C1Cc2ccccc2CN1CCC#N` (stereo not given) was run?
A: Its value is 1.919%.

Q: With `CCCc1cc(NCCCC2CCOC2)n2nccc2n1` (stereo not given) as the compound, how does the “Percent Effect” value (30.3 µM, […]) read?
A: The value was 32.07%.

Q: How did the “Percent Effect” value (30.3 µM, […]) turn out when `COc1ccc2c(c1)OCC(CNc1cc(N)nc(SC)n1)C2` (stereo not given) was run?
A: The value was 52.24%.

Q: Which “Percent Effect” value (30.3 µM, […]) does the source give for `COc1ccc(F)cc1-c1ccccc1CC1(C(=O)O)CCOCC1` here?
A: Its value is -18.67%.

Q: With `C[C@@H]1CN(Cc2cccc(F)c2)C[C@]12CCN(Cc1cccnc1)C2=O.O=C(O)C(F)(F)F.O=C(O)C(F)(F)F` as the compound, how does the “Percent Effect” value (30.3 µM, […]) read?
A: Its value is -0.6911%.

Q: `CCCC(C(=O)NC1CCN(S(C)(=O)=O)CC1)n1cccc1` (stereo not given) was tested. Which “Percent Effect” value (30.3 µM, […]) did it give?
A: Its value is 18.03%.

Q: Which “Percent Effect” value (30.3 µM, […]) does the source give for `CCOCCNc1nc(-c2ccncc2)nc2c1CCNCC2` here?
A: The value was -3.835%.

Q: `Cc1ccc(S(=O)(=O)N2CCN(CCC(N)=O)CC2)s1` was tested. Which “Percent Effect” value (30.3 µM, […]) did it give?
A: Its value is 13.04%.

Q: How did the “Percent Effect” value (30.3 µM, […]) turn out when `CCCN(CC)C(=O)c1cc(Cn2c(C)nc3ccccc32)[nH]n1` was run?
A: The value was 56.73%.

Q: With `NC(=O)CSCC(=O)NCC1CCCC1` as the compound, how does the “Percent Effect” value (30.3 µM, […]) read?
A: Its value is 12%.

Q: With `O=C(O)C1CN(c2cncc(Cc3ccccc3)n2)C1` as the compound, how does the “Percent Effect” value (30.3 µM, […]) read?
A: Its value is 57.22%.

Q: For `Cc1ccc(-c2cc(C(F)(F)F)nc(N3CCOCC3)n2)s1`, which “Percent Effect” value (30.3 µM, […]) is on record?
A: The value was 2.404%.

Q: `Cc1ccc(C(=O)N2CCC3(CCC(=O)N(CC(N)=O)C3)CC2)cc1` was tested. Which “Percent Effect” value (30.3 µM, […]) did it give?
A: The value was -8.473%.

Q: `N#Cc1cnc2c(F)cc(F)cc2c1NC1CCN(CC(N)=O)CC1` was tested. Which “Percent Effect” value (30.3 µM, […]) did it give?
A: The value was 54.87%.

Q: `CCO[C@@H]1CO[C@@]2(CCN(Cc3ccc4c(c3)OCO4)C2)C1.O=C(O)C(F)(F)F` was tested. Which “Percent Effect” value (30.3 µM, […]) did it give?
A: The value was 22.42%.

Q: For `Cc1nc(C(=O)N(C)CC2CCCO2)nn1-c1ccccc1C(C)C` (stereo not given), which “Percent Effect” value (30.3 µM, […]) is on record?
A: Its value is 0.9975%.

Q: `Cc1ccc(CN2CCc3nc(C(C)C)nc(O)c3CC2)s1` was tested. Which “Percent Effect” value (30.3 µM, […]) did it give?
A: The value was 14.32%.

Q: For `FC1(F)CCN(Cc2cccnc2)CC12CCN(c1ccccn1)C2.O=C(O)C(F)(F)F.O=C(O)C(F)(F)F.O=C(O)C(F)(F)F` (stereo not given), which “Percent Effect” value (30 µM, 30.03 µM) is on record?
A: The value was 38.27%.

Q: How did the “Percent Effect” value (30.3 µM, […]) turn out when `Cc1cc(CC(C)Nc2ncnc3cccc(F)c23)[nH]n1` (stereo not given) was run?
A: Its value is 6.483%.

Q: Which “Percent Effect” value (30.3 µM, […]) does the source give for `COc1cc2nc(NCc3scnc3C)nc(N)c2cc1OC` here?
A: Its value is 62.63%.

Q: How did the “Percent Effect” value (30.3 µM, […]) turn out when `COC1COC2(CCN(C(=O)c3ccccc3F)CC2)C1` (stereo not given) was run?
A: Its value is 35.35%.

Q: How did the “Percent Effect” value (30 µM, 30.03 µM) turn out when `O=C(NCCOc1ccc2c(c1)OCO2)C1CC(=O)N(CC2CC2)C1` (stereo not given) was run?
A: The value was 11.04%.

Q: Which “Percent Effect” value (30.3 µM, […]) does the source give for `O=C1CCC(=O)N1CCN1CCC(=Cc2ccccc2)CC1` here?
A: Its value is 5.63%.

Q: Which “Percent Effect” value (30.3 µM, […]) does the source give for `OCc1c(Cl)ncn1-c1ccccc1` here?
A: The value was 61.75%.

Q: With `CCn1nccc1CN(C)C(=O)Cn1nc(C)cc1C` as the compound, how does the “Percent Effect” value (30.3 µM, […]) read?
A: Its value is 19.68%.

Q: `Cc1cc(N2CCN(C(=O)[C@@H]3C[C@@H]4C=C[C@H]3C4)CC2)nc2ccccc12` was tested. Which “Percent Effect” value (30.3 µM, […]) did it give?
A: The value was 19.09%.

Q: `CCNC(=O)NC(C)c1nc(-c2ccc(Br)cc2)no1` (stereo not given) was tested. Which “Percent Effect” value (30.3 µM, […]) did it give?
A: The value was 26.95%.

Q: Which “Percent Effect” value (30.3 µM, […]) does the source give for `COc1ccc(C[C@H]2CN(C(=O)c3cc(C)no3)CC[C@H]2OC)cc1` here?
A: The value was 7.467%.

Q: With `Cc1nn(CCC#N)c(C)c1CCC(=O)N(C)Cc1ccc(F)cc1F` as the compound, how does the “Percent Effect” value (30.3 µM, […]) read?
A: The value was 2.715%.

Q: `Cc1cccc2c1N(C)C(=O)C21CC(=O)Nc2c1cnn2C(C)(C)C` (stereo not given) was tested. Which “Percent Effect” value (30.3 µM, […]) did it give?
A: The value was -18.37%.

Q: How did the “Percent Effect” value (30 µM) turn out when `CN(C)c1ncccc1CNS(=O)(=O)c1cc(F)cc(F)c1` was run?
A: Its value is 13.05%.

Q: `COc1ccc(S(=O)(=O)NCc2cccnc2N(C)C)cc1` was tested. Which “Percent Effect” value (30 µM) did it give?
A: Its value is 27.65%.

Q: How did the “Percent Effect” value (30 µM, 30.03 µM) turn out when `CCOc1ccc(S(=O)(=O)NCc2cccnc2N(C)C)cc1` was run?
A: The value was 61.25%.

Q: For `CCOC(=O)c1ccc(S(=O)(=O)NCc2cccnc2N(C)C)cc1`, which “Percent Effect” value (30 µM) is on record?
A: The value was 21.62%.

Q: With `COc1ccc(S(=O)(=O)NCc2cccnc2N(C)C)cc1F` as the compound, how does the “Percent Effect” value (30 µM, 30.03 µM) read?
A: The value was 58.31%.

Q: For `CN(C)c1ncccc1CNS(=O)(=O)c1ccc(F)c(F)c1`, which “Percent Effect” value (30 µM) is on record?
A: The value was 32.33%.

Q: With `CC(C)CCN(C)Cc1ccccc1-c1nc(C(C)C)cc(=O)[nH]1` as the compound, how does the “Percent Effect” value (30.3 µM, […]) read?
A: Its value is 41.3%.

Q: Which “Percent Effect” value (30 µM) does the source give for `CNc1cc2c(nn1)CCN(C(=O)c1coc(Br)c1)C2` here?
A: The value was -2.691%.

Q: Which “Percent Effect” value (30.3 µM, […]) does the source give for `COCCC1(CO)CCCN(Cc2cc(C(F)(F)F)ccc2F)C1` (stereo not given) here?
A: Its value is 0.4261%.

Q: How did the “Percent Effect” value (30.3 µM, […]) turn out when `O=C(Nc1cccc(CN2CCC(CO)CC2)c1)c1cc(Cl)c[nH]1` was run?
A: The value was 28.48%.

Q: How did the “Percent Effect” value (30.3 µM, […]) turn out when `COCCNC(=O)Cn1cc2c(n1)c(C)nn2C` was run?
A: The value was -28.68%.

Q: With `O=C(NCCSC1CCCC1)c1cc(C2CC2)on1` as the compound, how does the “Percent Effect” value (30.3 µM, […]) read?
A: The value was -5.763%.

Q: For `Cc1ccc2nc(C)cc(C(=O)NCc3csc(N(C)C)n3)c2c1`, which “Percent Effect” value (30.3 µM, […]) is on record?
A: The value was 25.38%.

Q: For `COCCN(C)CC1CCCN1S(=O)(=O)Cc1ccccc1F` (stereo not given), which “Percent Effect” value (30.3 µM, […]) is on record?
A: Its value is -13.31%.

Q: Which “Percent Effect” value (30 µM, 30.03 µM) does the source give for `O=C(CCO)N1CCOC2(CCCN(C(=O)c3ccco3)C2)C1` (stereo not given) here?
A: The value was -4.275%.

Q: How did the “Percent Effect” value (30.3 µM, […]) turn out when `O=C(c1ccco1)N1CCCC2(C1)CN(c1nncs1)CCO2` (stereo not given) was run?
A: Its value is 54.73%.

Q: Which “Percent Effect” value (30.3 µM, […]) does the source give for `CC(=O)N1CCCC2(C1)CN(c1nncs1)CCO2.O=C(O)C(F)(F)F` (stereo not given) here?
A: The value was 42.05%.

Q: `CO[C@@H]1CCN(S(=O)(=O)c2cccs2)[C@H]1Cc1cccnc1.O=C(O)C(F)(F)F` was tested. Which “Percent Effect” value (30.3 µM, […]) did it give?
A: The value was 35.84%.

Q: With `Cc1cccc(C)c1OCC(=O)NS(=O)(=O)c1c(C)noc1C` as the compound, how does the “Percent Effect” value (30 µM) read?
A: Its value is 12.57%.

Q: For `CC(C)S(=O)(=O)N1CCC(c2[nH]ncc2S(C)(=O)=O)C1` (stereo not given), which “Percent Effect” value (30.3 µM, […]) is on record?
A: Its value is -8.157%.

Q: How did the “Percent Effect” value (30.3 µM, […]) turn out when `COc1ccc(-c2ccccc2CCN)c(OC)c1OC` was run?
A: The value was 95.35%.

Q: Which “Percent Effect” value (30.3 µM, […]) does the source give for `COc1ccc(-c2ccccc2CN)c(OC)c1` here?
A: Its value is 18.4%.

Q: How did the “Percent Effect” value (30.3 µM, […]) turn out when `COc1ccc(-c2cc(CN)ccc2F)c(OC)c1OC` was run?
A: The value was -7.273%.

Q: `CC(C)N1CC[C@@H]2[C@H](COCC3CC3)CN(C)C(=O)[C@@H]2CC1.O=C(O)C(F)(F)F` was tested. Which “Percent Effect” value (30.3 µM, […]) did it give?
A: Its value is 9.802%.

Q: With `CS(=O)(=O)c1ccc(NC(=O)NCCC2=CCCCC2)cc1` as the compound, how does the “Percent Effect” value (30.3 µM, […]) read?
A: The value was 16.41%.

Q: Which “Percent Effect” value (30 µM, 30.03 µM) does the source give for `Cc1ccc(CNC(=O)CN2CCN(CC(O)C3CC3)CC2)cc1.Cl.Cl` (stereo not given) here?
A: Its value is 31.99%.

Q: With `O=C(NC(CN1CCCC1)c1ccccc1)c1c(O)cc(F)cc1F` (stereo not given) as the compound, how does the “Percent Effect” value (30.3 µM, […]) read?
A: Its value is 5.752%.

Q: For `Cc1ccc(CNC(CN2CCN(C)CC2)c2ccccc2)cc1` (stereo not given), which “Percent Effect” value (30 µM, 30.03 µM) is on record?
A: Its value is 94.58%.

Q: With `Cn1cc(C(NCc2ccc(F)cc2)c2cccc(F)c2)cn1` (stereo not given) as the compound, how does the “Percent Effect” value (30.3 µM, […]) read?
A: The value was 7.526%.

Q: For `COc1ccc(CNC(Cn2cncn2)c2ccccc2)cc1C` (stereo not given), which “Percent Effect” value (30.3 µM, […]) is on record?
A: The value was 17.02%.

Q: How did the “Percent Effect” value (30.3 µM, […]) turn out when `Cl.O=C(NCc1ccc(F)cc1)N1CCN(CC(O)C2CC2)CC1` (stereo not given) was run?
A: Its value is 10.63%.

Q: How did the “Percent Effect” value (30.3 µM, […]) turn out when `CNS(=O)(=O)c1cccc(C(C)NCc2ccc(F)c(F)c2)c1` (stereo not given) was run?
A: The value was 11.11%.

Q: Which “Percent Effect” value (30 µM) does the source give for `Cc1ccc(CNC(c2ccccc2)c2nccn2C)cc1.Cl` (stereo not given) here?
A: Its value is -15.51%.

Q: How did the “Percent Effect” value (30 µM, 30.03 µM) turn out when `Cc1ccc(CNC(c2ccccc2)c2nccn2C)cc1C` (stereo not given) was run?
A: The value was 38.71%.
